According to PubChem BioAssay (NCATS):
Records with an inconclusive call do not appear. Where a call stands in place of a potency, no number is given. Calls of active or inactive are those of the source. Calls follow the shape of the dose curve; as a rule, active = well fitted cell-killing curve with a large enough effect; inconclusive = small, poorly fitted or top-dose-only effect, or effect the other way; inactive = flat fitted curve, though single readings scatter.

Tested on: Tov112D
Assay: Primary qHTS to identify gynecologic anti-cancer compounds using libraries of approved drugs and bioactive compounds (AID 1345084); also: nearly all actives have a fitted effect of over 55% in size
Conditions: Gynecologic cancer cell panel viability, ATPlite luminescence, 48 h; series mostly up to 57.5 µM
How it was run: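 Luminescence from the ATPlite ATP-monitoring reagent indicates viable cell number; lower signal means cytotoxicity. Cells received compound 16 h after seeding and were exposed for 48 h across five concentrations.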

Structure (SMILES)	Potency
C1CN2CCC1CC2	inactive
CCC1(CC)C(=O)NC(=O)NC1=O	inactive
CC(C)(C)OC(=O)c1ncn2c1[C@@H]1CCCN1C(=O)c1c(Br)cccc1-2	inactive
CN1C(=O)CN=C(c2ccccc2)c2cc([N+](=O)[O-])ccc21	inactive
CCOC(=O)C(c1c(O)c2ccccc2oc1=O)c1c(O)c2ccccc2oc1=O	inactive
CNC(C)Cc1ccccc1OC (stereo not drawn)	inactive
ClCc1cccc(Cl)c1	inactive
CC(CC(C(N)=O)(c1ccccc1)c1ccccc1)N(C)C (stereo not drawn)	inactive
CC1Sc2c(C(=O)O)c(=O)c3cc(F)c(N4CCNCC4)cc3n21 (stereo not drawn)	inactive
O=C(CBr)Nc1ccc(Cl)cc1C(=O)c1ccccc1F	inactive
COP(=O)(OC)C(O)C(Cl)(Cl)Cl (stereo not drawn)	inactive
C[C@H]1CNCCc2ccc(Cl)cc21	inactive
COc1cc(N)c(Cl)cc1C(=O)NC1CN2CCC1CC2 (stereo not drawn)	inactive
COC(=O)C1=CCCN(C)C1	inactive
C[C@@H]1CN(C2CCC(C#N)(c3ccc(F)cc3)CC2)CC[C@]1(C(=O)O)c1ccccc1 (stereo partly drawn)	inactive
CCOC(=O)NC(O)C(Cl)(Cl)Cl (stereo not drawn)	inactive
OC(O)C(Cl)(Cl)Cl	inactive
ClCCCN1CCN(c2cccc(Cl)c2)CC1	inactive
C#C[C@]1(O)C=C[C@H]2[C@@H]3CCC4=CC(=O)CC[C@@H]4[C@H]3CC[C@@]21CC	inactive
O=c1[nH]c2cc(Cl)ccc2n1C1CCNCC1	inactive
O=C(O)Cc1ccccc1	inactive
CC(C)(O)C(Cl)(Cl)Cl	inactive
C[N+]1(CCC(C(N)=O)(c2ccccc2)c2ccccc2)CCCCC1	inactive
